# DT40 TDP1 no CPT – qHTS for Inhibitors of human tyrosyl-DNA phosphodiesterase 1 (TDP1): qHTS in cells in absence of CPT; DT40 Tdp1-/- hTDP1 cells, no CPT, ATP luminescence, 48 h; Potency, µM (titrated, usually from 46.2 µM), actives largely listed as inhibitors; hit rate 15% among 420,000; further: nearly all actives have a fitted effect of over 55% in size
#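 A cellular qHTS used chicken DT40 cells lacking endogenous Tdp1 but carrying stably transfected human TDP1. Compounds were applied without camptothecin, and cell growth kinetics were judged by ATP-dependent luminescence after ≥48 hr.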
# ASM inhibitor – human S-ASM enzyme inhibition; P17405; placental ASM, HMU-PC fluorogenic substrate, 60 min; Potency, µM (doses to about 57.5 µM), hits mostly inhibitors; hit rate 0.006% among 340,000; AID 504937
# Target sequence (P17405 47-631 limits assumed): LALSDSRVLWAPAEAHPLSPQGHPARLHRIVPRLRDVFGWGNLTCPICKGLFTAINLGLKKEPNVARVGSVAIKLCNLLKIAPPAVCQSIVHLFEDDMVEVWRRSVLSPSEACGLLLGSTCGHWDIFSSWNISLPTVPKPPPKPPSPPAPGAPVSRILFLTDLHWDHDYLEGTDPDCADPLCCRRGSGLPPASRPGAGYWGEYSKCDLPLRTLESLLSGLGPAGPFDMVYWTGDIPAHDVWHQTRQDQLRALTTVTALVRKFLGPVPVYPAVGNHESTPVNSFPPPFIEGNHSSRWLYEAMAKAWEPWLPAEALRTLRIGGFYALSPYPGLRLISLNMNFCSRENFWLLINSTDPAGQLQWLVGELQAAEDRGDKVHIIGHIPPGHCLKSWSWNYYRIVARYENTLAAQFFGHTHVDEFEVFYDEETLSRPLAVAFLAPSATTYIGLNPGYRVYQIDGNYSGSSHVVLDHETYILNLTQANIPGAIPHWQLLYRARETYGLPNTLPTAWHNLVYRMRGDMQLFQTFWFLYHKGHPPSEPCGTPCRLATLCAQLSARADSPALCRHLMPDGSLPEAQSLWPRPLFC
#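 qHTS format. ASM enzyme prepared from human placenta hydrolyses the fluorogenic substrate HMU-PC0 (9 uM final) over 60 min at 37 °C after a 10 min compound preincubation.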
# DT40 TDP1 CPT – DT40-hTDP1 cell growth loss with CPT; chicken DT40 Tdp1-/-;hTDP1 cells + 20 nM CPT, ATP luminescence, 48 h; Potency, µM (highest dose often 46.2 µM), actives largely listed as inhibitors; hit rate 12% among 420,000; AID 686979; further: nearly all actives have a fitted effect of over 55% in size
#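 Cell growth measured by CellTiter-Glo luminescence after a minimum 48 h, 37 C compound exposure with 20 nM CPT in Tdp1-knockout DT40 cells stably expressing hTDP1, seeded 400/well; qHTS titration format.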
# TGFb inhibitor – inhibitors of TGF-b signaling. HepG2 CAGA-GFP TGF-b/SMAD3 reporter, GFP fluorescence, 18 h; TGF-beta stimulated, 500 pg/mL final. Potency, µM (highest dose often 46.1 µM), usual class: inhibitors. hit rate 1.2% among 410,000. AID 588855; further: nearly all actives have a fitted effect of over 65% in size
#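 Read-out: total well GFP (ex488/em500-530) summed from mean per-cell fluorescence. Cells: HEPG2 CAGA-GFP, 1% FBS DMEM, 18 h at 37 degrees C with 500 pg/mL final TGF-beta. Unstimulated wells served as the full-inhibition control; stimulated DMSO wells = 0%.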
# IL1B secr inh – blocks inflammasome-driven IL-1 beta release. THP-1 LPS/ATP IL-1B secretion, AlphaLISA, 16 h; stronger effect = lower value. activity change, % at 57.5 µM. hit rate 4.7% among 360,000; in the data active means activity change below about -50%; inconclusive means mostly about -30% to -49%
#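 THP-1 cells pretreated 1 hr with compounds (up to 57.5 uM final), then stimulated with LPS (250 ng/mL final) plus ATP (1.25 mM final); secreted IL-1B measured by AlphaLISA after 16 hr, decreased signal indicating inhibition.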
# HepG2 viability – counter-screen for TGF-b inhibitors: cytotoxicity in HepG2 cells; hit rate 0.76% among 410,000; Potency, µM (highest dose often 46.1 µM), most hits filed as cytotoxic; AID 588856; HepG2 CAGA-GFP viability, ATP luminescence, 18 h
#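 HepG2 CAGA-GFP cells (1000/well, DMEM with 1% FBS) received compound, then TGF-beta at 500 pg/mL final, and were incubated 18 hours at 37 degrees C. Viability was read by CellTiter-Glo luminescence. Media-only wells were set as complete cell-killing and DMSO as no toxicity.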
# A number is an active result; - = inactive; ? = inconclusive; . = no result given; ! = not confirmed by another sample. Only some compounds are listed: those with a hit (about 19% of all), similar ones and a draw of the others. Unless noted, the call rests on the fitted dose curve; in most records, active means well fitted curve in the direction sought with a large enough effect; inconclusive means small, poorly fitted or top-dose-only effect, or another doubt; inactive means no such curve, though single readings can be large; an effect the other way counts as inactive or inconclusive.
SMILES,DT40 TDP1 no CPT,ASM inhibitor,DT40 TDP1 CPT,TGFb inhibitor,IL1B secr inh,HepG2 viability
CC(=O)c1ccc(C(=O)N2CCCC(CO)(Cc3ccccc3C)C2)s1 (stereo not given),-,.,?,-,-,-
COc1ccc(S(=O)(=O)N2CCCCC2)cc1NC(=O)CCCOc1ccc(C)cc1,?,-,?,-,-,-
COc1ccc(-c2cn(CCc3c[nH]c4ccccc34)nn2)cc1,10µM,-,11µM,?,-,-
Cc1ccc(Cc2c(-c3ccc(Cl)cc3)nc3ccc(Cl)cn23)cc1,21µM,.,?,-,-,-
Cc1ccnc2c(Cl)c(Cl)ccc12,-,.,-,-,.,-
CCOC(=O)c1cc2c(ccn2C)n1Cc1cc(C)ccc1C,?,-,?,-,-,-
CCCS(=O)(=O)NC(=O)C1(C)CCN(C(=O)Cc2ccc3ccccc3c2)C1 (stereo not given),-,.,-,-,-,-
O=C(COC(=O)c1ccc(Cl)c(S(=O)(=O)N2CCCCCC2)c1)NCc1ccccc1,?,.,23µM,-,-,-
COc1cccc(NC(=O)Cn2nc(-c3ccncc3)ccc2=O)c1,-,.,-,-,.,-
Cc1ccc(S(=O)(=O)c2cn(C)c3cc(N4CCCCCC4)c(F)cc3c2=O)cc1,16µM,.,?,-,.,-
O=C(c1cccc(F)c1)N1CCC2(CC1)CCN(C(c1ccccc1)c1ccccc1)CC2,23µM,.,15µM,.,.,.
COc1cc2c(cc1NC(=O)c1ccncc1)oc1ccccc12,21µM,-,?,-,-,-
COCCCNC(=S)N1CCN(c2nc(C)nc3sc4c(c23)CCCC4)CC1,?,-,16µM,?,-,-
Cc1ccc(C)c(N2CCN(S(=O)(=O)c3ccc(-c4cc(C)no4)s3)CC2)c1,?,-,?,-,-,-
CC1CC(C)CN(S(=O)(=O)c2ccc(C(=O)Nc3nnc(-c4cccs4)o3)cc2)C1 (stereo not given),5µM,-,6.3µM,-,-,-
COCCn1c(=NC(=O)CSC(C)=O)sc2cc(OC)ccc21,?,-,?,-,-,-
CC(C)c1nc2scc(-c3ccc(Cl)cc3)c2c(=O)n1N,?,-,26µM,-,-,-
Nc1ncnc(Nc2ccccn2)c1[N+](=O)[O-],23µM,-,-,-,-,-
COc1ccc(C2=NN3C(C2)c2ccccc2OC32C(=O)N(C)c3ccccc32)cc1 (stereo not given),21µM,-,?,?,-,-
Cc1nc2scc(-c3ccc(Cl)cc3)c2c(=O)n1N,?,-,-,-,-,-
Cc1cccc(-c2nc3c4ccccc4n(Cc4cccc(Cl)c4)c(=O)n3n2)c1,10.3µM,.,20.6µM,-,.,-
N#Cc1ccc(C(=O)N2CCCCC2c2cc(C(=O)Nc3ccc4c(c3)OCO4)no2)cc1 (stereo not given),23µM,.,?,-,-,-
Cc1cc(=O)n(Cc2ccc(F)cc2Cl)c2c1c(C)nn2-c1ccccc1,-,.,-,-,.,-
N#C/C(=C\c1ccccc1[N+](=O)[O-])C(=O)NCc1ccccc1,21µM,-,-,-,-,-
CN(C)C(=O)c1cccc(-c2cc(NC=O)c3ncc(-c4ccc(F)c(Cl)c4)n3c2)c1,23µM,.,16µM,?,-,-
SMILES,DT40 TDP1 no CPT,ASM inhibitor,DT40 TDP1 CPT,TGFb inhibitor,IL1B secr inh,HepG2 viability
O=C(c1ccco1)N1CCN(C(=O)c2ccc(-c3ccc([N+](=O)[O-])cc3)o2)CC1,?,-,23.1µM,-,-,-
CCOc1ccc(C(=O)NCC(=O)N2CCCC2)cc1,-,-,-,-,-,-
CN1CCN(C(=O)c2ccc3c(c2)N(Cc2ccc(C(F)(F)F)cc2)C(=O)c2ccccc2S3)CC1,21µM,.,?,?,.,-
COc1ccc(S(=O)(=O)N2CCc3ccccc32)cc1C(=O)NCCc1ccc(S(N)(=O)=O)cc1,-,-,-,-,-,-
Cc1ccccc1CNC(=O)CCCn1c(=O)c2cccn2c2cccnc21,?,.,?,-,.,-
Cc1ccc(C(=O)Nc2ccccc2C(=O)NCc2ccco2)cc1S(=O)(=O)N1CCCCC1,16.4µM,-,?,-,-,-
Cc1ccc(NC(=O)CC(=O)c2ccc([N+](=O)[O-])cc2)cc1S(=O)(=O)Nc1cccc(Cl)c1,-,?,-,?,-,-
CCCn1c(=O)c2c(nc3n2CCCN3CCc2ccc(OC)c(OC)c2)n(C)c1=O,?,-,?,-,-,-
CCCOc1c(OC)cccc1C1CC(=O)Nc2cc3c(cc21)OCCO3 (stereo not given),13µM,-,?,?,-,-
Cc1cc(C(=O)COc2ccc(C#N)cc2)c(C)n1-c1ccc2c(c1)OCO2,9.2µM,-,9.2µM,-,-,-
CC(C)(C)c1ccc(C(=O)/C(C#N)=C/c2cccs2)cc1,-,-,-,-,-,-
O=C(NNC(=O)C12CC3CC(CC(C3)C1)C2)c1ccccc1[N+](=O)[O-],-,-,-,-,-,-
Cc1ccc(S(=O)(=O)N(C)Cc2nc(-c3ccncc3)no2)cc1,?,-,?,-,-,-
Cc1ccc(S(=O)(=O)N2CCN(C(=O)CCC(=O)NCCc3ccc(F)cc3)CC2)cc1,-,-,-,?,-,-
O=C(O)c1ccc(/C=C/C(=O)c2ccc3c(c2)OCCCO3)cc1,23µM,-,?,?,-103,-
Nc1ccc(-c2cc3ccccc3[nH]2)cc1,-,.,-,?,.,-
CC(O)CCCCn1c(=O)c2c(ncn2C)n(C)c1=O (stereo not given),-,.,-,.,.,.
CCOc1cc2[nH]c(=S)n(CCN3CCC(C)CC3)c(=O)c2cc1OCC,-,-,-,-,-,-
CCC(C)(C)n1nnnc1C(c1ccc(C)cc1)N1CCN(Cc2ccc3c(c2)OCO3)CC1 (stereo not given),?,-,-,-,-53,-
CC(=O)c1cc(-c2ccc(F)cc2)n(CCC(=O)Nc2cc(C)[nH]n2)c1C,-,-,-,-,-,-
Nc1ccn(C2CCCO2)c(=O)n1 (stereo not given),-,-,-,-,-,-
CCNc1nc(NC(C)(C)C)nc(N2CCCC2)n1,?,-,18.4µM,-,-,-
CCCC(=O)O[C@]1(C(=O)COC(C)=O)CC[C@H]2[C@@H]3C[C@H](F)C4=CC(=O)C=C[C@]4(C)[C@@]3(F)[C@@H](O)C[C@@]21C,?,-,23.7µM!,-,-75.3,-
COc1ccc(N2CC(C)(C)[C@H](CC(=O)Nc3ccccc3)C2=O)cc1,-,.,-,-,-,-

# Compound activity: PubChem BioAssay, National Center for Advancing Translational Sciences (NCATS)
